Rce1 inh: yeast Ras-converting enzyme inhibition | Q03530 | yeast membranes, quenched prenylated peptide cleavage fluorescence | calls only | 290,000 compounds, 0.27% hits;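 active = fall in fluorescence gain of 50% or more versus controls, with final raw signal at or below 3038400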
ADAM10 inh: ADAM10 inhibition, QFRET primary screen; O14672; recombinant ADAM10, EDANS/DABCYL FRET peptide cleavage, 3 h; inhibition, % at 7 µM; 370,000 compounds, 0.62% hits; AID 720582;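 active = inhibition above a per-campaign cutoff equal to the mean of compounds falling between control-based bounds plus 3 SD, cut at about 20% in these data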
ADAM17 inh: inhibitors of human ADAM17 | recombinant ADAM17, EDANS/DABCYL FRET peptide cleavage | inhibition, % at 6.95 µM | 370,000 compounds, 0.83% hits;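 active = inhibition above the mean of compounds lying between control limits plus 3 SD, set per campaign, cut at about 8.5% in these data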
PLC-beta3 inh: inhibitors of human phospholipase C beta3 | Q01970 | Purified PLC-beta3, fluorogenic substrate, fluorescence | inhibition, % at 12.2 µM | 370,000 compounds, 0.18% hits
PLC-gamma1 inh: inhibitors of human phospholipase C gamma1; inhibition, % at 12.2 µM; purified PLC-gamma1, fluorogenic substrate, fluorescence; 370,000 compounds, 0.84% hits; AID 720700; P19174; in the data active = inhibition above about 9.5%
PLCgamma1 ctr: counter-screen for PLC-beta3 inhibitors: inhibitors of human PLC-gamma1; AID 743258; purified PLC-gamma1, fluorogenic substrate, fluorescence; shares compounds with PLC-gamma1 inh; inhibition, % at 12.3 µM; 3,300 compounds, 3.1% hits; in the data active = inhibition above about 9.5%
PLCbeta3 conf: human PLC-beta3 inhibition, confirmation; shares compounds with PLC-gamma1 inh; purified PLC-beta3, fluorogenic substrate fluorescence; inhibition, % at 12.3 µM; 3,300 compounds, 1% hits
Large screens that a line does not name were inactive (follow-up assays come after a bar, where shown). Most compounds without a hit are left out; they make up all but 2.1% or so of the library. Cut-off read from the data, not from the text of the source, unless noted: active = inhibition above about 11%; inactive = the rest.

O=S(=O)(c1ccccc1)N1N=C(c2cccs2)CC1c1ccc(F)cc1 (stereo unspecified)	PLC-beta3 inh 12 | PLCgamma1 ctr inactive | PLCbeta3 conf inactive
O=C(c1cc(O)c(O)c([N+](=O)[O-])c1)c1ccccc1F	PLC-gamma1 inh 10.0 (no result: Rce1 inh) | PLCgamma1 ctr inactive | PLCbeta3 conf inactive
O=C1N=C2SCCN2/C1=C\c1ccccc1Cl	PLC-gamma1 inh 11.0 | PLCgamma1 ctr inactive | PLCbeta3 conf inactive
COc1ccc(NC(=O)COC(=O)c2ccc(-n3cnnn3)cc2)cc1Cl	none
O=C(CNC(=O)C1COc2ccccc2O1)Nc1ccc(F)c(F)c1 (stereo unspecified)	none (no result: Rce1 inh)
Cn1c(=O)cc(C(=O)N/N=C/c2ccc(F)cc2)[nH]c1=O	PLC-gamma1 inh 9.6 | PLCgamma1 ctr inactive | PLCbeta3 conf inactive
CCN(CC)C(=O)c1sc(NC(=O)c2ccc(C)c([N+](=O)[O-])c2)c(C#N)c1C	PLC-gamma1 inh 11.2 | PLCgamma1 ctr inactive | PLCbeta3 conf inactive
O=C(NCc1ccc2c(c1)OCO2)C1COc2ccccc2O1 (stereo unspecified)	PLC-gamma1 inh 11 | PLCgamma1 ctr inactive | PLCbeta3 conf inactive
CC(C)c1cc(Cn2c3ccccc3c(=O)n2C(C)Cn2cc(CCCC#N)nn2)on1 (stereo unspecified)	none (no result: Rce1 inh)
c1ccc(N2CCOCCOCCOCCOCC2)cc1	PLC-gamma1 inh 12 | PLCgamma1 ctr inactive | PLCbeta3 conf inactive
O=C(N[C@H](C(=O)N1CCC[C@H]1C(=O)NCCc1ccccc1Cl)C1CCCCC1)c1ccc(Cl)c(Cl)c1	none (no result: Rce1 inh)
CC(=O)OC(C(=O)Nc1nccs1)c1ccccc1 (stereo unspecified)	PLC-gamma1 inh 13 | PLCgamma1 ctr inactive | PLCbeta3 conf inactive
CCCCNCCCOc1cc(Cl)ccc1Cl	PLC-beta3 inh 11 | PLCgamma1 ctr inactive | PLCbeta3 conf inactive
CC(=O)Nc1cccc(CP(=O)(c2ccccc2)c2ccccc2)c1	PLC-gamma1 inh 13 | PLCgamma1 ctr inactive | PLCbeta3 conf inactive
CC(C)c1onc(C(=O)N2CCCCCC2)c1[N+](=O)[O-]	PLC-gamma1 inh 15.1 (no result: Rce1 inh) | PLCgamma1 ctr inactive | PLCbeta3 conf inactive
Cc1nn(C)cc1S(=O)(=O)Nc1cccc(Cl)c1	none
Cc1cccc(-c2cccc3c4c([nH]c23)[C@@H]2C[C@H](N(C)C(=O)C3CCCCC3)[C@H]([C@H](C)O)CN2CC4)c1	none (no result: Rce1 inh)
COc1cc(CNCc2ccccc2)cc(Cl)c1OC	none
COc1ccc([C@H]2C[C@@H](O)[C@H](n3cc(COC(=O)c4ccccc4)nn3)CN2Cc2cccs2)cc1	none (no result: Rce1 inh)
Cc1cc(NC(=O)C2CC(c3ccc(Cl)cc3)=NO2)no1 (stereo unspecified)	PLC-beta3 inh 12 | PLCgamma1 ctr inactive | PLCbeta3 conf inactive
COc1ccc(C(C(=O)NC2CCCCC2)N(C(=O)Cc2c[nH]c3ccccc23)c2ccc(NC(C)=O)cc2)cc1OC (stereo unspecified)	none
Cc1nonc1NC(=O)c1oc2ccc(F)cc2c1C	none
Cc1ccc(S(=O)(=O)N2CCC(=O)N(C(COCc3cccc(C)c3)C(C)C)CC2)cc1 (stereo unspecified)	PLC-gamma1 inh 11 | PLCgamma1 ctr inactive | PLCbeta3 conf inactive
CCOc1ccc(CN2CCN(Cc3cccc4c3OCO4)CC2CCO)cc1 (stereo unspecified)	none
Cc1ccccc1NC(=O)C1CC(=O)N(c2ccccc2F)C1 (stereo unspecified)	PLC-beta3 inh 11.3 | PLCgamma1 ctr inactive | PLCbeta3 conf inactive
CCOc1ccc(NC(=O)C2CCN(C(=O)C3CC(=O)N(c4ccc(C)cc4)C3)CC2)cc1 (stereo unspecified)	none
COc1ccc(N2C(=O)C(Cl)=C(Nc3ccccc3O)C2=O)cc1	none (no result: Rce1 inh)
Cc1ccc(SCC(=O)NCC2CCCO2)cc1 (stereo unspecified)	PLC-gamma1 inh 11 | PLCgamma1 ctr inactive | PLCbeta3 conf inactive
CCC(=O)NCCc1nc2ccccc2n1Cc1ccc(C)cc1	PLC-gamma1 inh 19 | PLCgamma1 ctr inactive | PLCbeta3 conf inactive
Nc1ccc(C(CC(=O)O)n2cccc2)cc1 (stereo unspecified)	PLC-beta3 inh 14, PLC-gamma1 inh 26 | PLCgamma1 ctr inactive | PLCbeta3 conf inactive
CCOC(=O)N1CCN(C(=O)C[C@@H]2C[C@@]3(C(=O)OCC)CCC=C3N(Cc3ccc4c(c3)OCO4)C2=O)CC1	PLC-gamma1 inh 9.7 (no result: Rce1 inh) | PLCgamma1 ctr inactive | PLCbeta3 conf inactive
COc1cccc(Nc2cc(N3CCOCC3)c3nonc3c2[N+](=O)[O-])c1	PLC-gamma1 inh 10.1 | PLCgamma1 ctr inactive | PLCbeta3 conf inactive
O=C(c1cn(-c2ccccc2)nc1-c1cccs1)N1CCOCC1	none
CN(C)S(=O)(=O)NCCNC(=O)c1cc(OCC(F)(F)F)ccc1OCC(F)(F)F	none
CC(C)=CCN1CCN(Cc2cc(CC(C)C)n[nH]2)CC1CCO (stereo unspecified)	PLC-gamma1 inh 9.6 | PLCgamma1 ctr inactive | PLCbeta3 conf inactive
Cc1cc(NC(=O)COC(=O)c2ccc(OC(F)(F)F)cc2)no1	none (no result: Rce1 inh)
O=C(Cc1ccccc1Cl)NCCN1C(=O)C2C3C=CC(C3)C2C1=O (stereo unspecified)	PLC-gamma1 inh 9.9 (no result: Rce1 inh) | PLCgamma1 ctr inactive | PLCbeta3 conf inactive
Cn1cc(S(=O)(=O)CC(=O)N2CCc3ccccc32)c2ccccc21	PLC-beta3 inh 15.6, PLC-gamma1 inh 17.8 | PLCgamma1 ctr 13.1 | PLCbeta3 conf 14.7
COc1ccc(N2C(=O)C(Cl)=C(Nc3ccccc3OC)C2=O)cc1	PLC-beta3 inh 13.3, PLC-gamma1 inh 9.5 | PLCgamma1 ctr inactive | PLCbeta3 conf inactive
Cc1cccc(N2C(=O)CC(Sc3nc(C)c4c(n3)CCCC4)C2=O)c1 (stereo unspecified)	none
O=C1c2ccccc2C(c2nnnn2Cc2ccccc2)N1CCc1c[nH]c2ccccc12 (stereo unspecified)	none (no result: Rce1 inh)
Clc1ccc2nc(CSc3nnc(-c4c[nH]c5ccccc45)o3)cn2c1	none (no result: Rce1 inh)
COc1ccc(NC(=O)C2CCN(C(=O)c3cccs3)CC2)cc1	PLC-gamma1 inh 9.6 | PLCgamma1 ctr inactive | PLCbeta3 conf inactive
CCN(Cc1ccccc1)S(=O)(=O)c1ccc(OC)cc1	none
C/C(Cl)=C\Cn1c(N2CCCC2)nc2c1c(=O)n(C)c(=O)n2C	none
Cc1ccc(C(=O)CCC(=O)Nc2ccc(Cl)c(S(=O)(=O)Nc3cccc(Cl)c3)c2)cc1	PLC-gamma1 inh 11 | PLCgamma1 ctr inactive | PLCbeta3 conf inactive
CC(C)c1ccc(S(=O)(=O)N2CCN(C(=O)CCNS(=O)(=O)c3ccccc3F)CC2)cc1	PLC-gamma1 inh 18 | PLCgamma1 ctr inactive | PLCbeta3 conf inactive
CC(c1ccccc1)n1c(-c2ccccc2F)n[nH]c1=S (stereo unspecified)	PLC-gamma1 inh 9.9 | PLCgamma1 ctr inactive | PLCbeta3 conf inactive
O=C(O)c1cccc(CSc2nnc(-c3ccc(Cl)cc3)o2)c1	none
